From PubChem BioAssay (NCATS)
Results filed as inconclusive are left out. Entries that show only a call come without a potency. Where a structure was tested more than once in an assay, its records may differ in their call. A number with no mark means an inactive call. The source made the active and inactive calls. The call rests on the fitted dose curve; in most records, active means well fitted curve in the direction sought with a large enough effect; inconclusive means small, poorly fitted or top-dose-only effect, or another doubt; inactive means no such curve, though single readings can be large; an effect the other way counts as inactive or inconclusive.

Tests used:
[1] = Viability qHTS for spleen associated tyrosine kinase inhibitor (SYKi) naive MV4-11 cells (AID 1963823); further: nearly all actives have a fitted effect of over 40% in size; further: potency means the concentration at half of the fitted maximal effect
Outline: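 SYKi-naive MV4-11 AML cells, 500 per well, were exposed to library compounds for 72 hr at 37 C, 5% CO2. Viability was then read by CellTiter-Glo luminescence after 10 min at room temperature.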

[2] = Viability qHTS for spleen associated tyrosine kinase inhibitor (SYKi) drug resistant MV4-11 cells (AID 1963824); further: nearly all actives have a fitted effect of over 35% in size; further: potency means the concentration at half of the fitted maximal effect
Outline: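 SYK-inhibitor-resistant MV4-11 AML cells were seeded at 500 per well onto compound and cultured 72 hours (37 °C, 5% CO2). CellTiter-Glo was then added, and after 10 min at room temperature, luminescence gave viability.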

[3] = Quantitative highthroughput screen to assess conditional lethalithy of NOMO1 cells grown in RPMI1640 with untreated serum (RPMI+s) (AID 1963876); further: nearly all actives have a fitted effect of over 35% in size
Outline: (§1)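 Each medium arm—HPLM with 10% dialyzed FBS, or RPMI1640 with 5 mM glucose and 10% untreated or dialyzed FBS—was screened against an 11-point, 3-fold compound titration for 48 h at 37 °C, with CellTiter-Glo luminescence as endpoint.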

[4] = Quantitative highthroughput screen to assess conditional lethalithy of NOMO1 cells grown in RPMI1640 with dialyzed fetal bovine serum (RPMI+ds) (AID 1963877); further: series mostly up to about 46 µM; nearly all actives have a fitted effect of over 30% in size
Outline: as §1

[5] = Quantitative highthroughput screen to assess conditional lethalithy of NOMO1 cells grown in Human Plasma-Like Medium with dialyzed fetal bovine serum (HPLM+ds) (AID 1963878); further: nearly all actives have a fitted effect of over 35% in size
Outline: as §1

[6] = Quantitative highthroughput screen to assess conditional lethalithy of P12 Ichikawa cells grown in Human Plasma-Like Medium with dialyzed fetal bovine serum (HPLM+ds) (AID 1963879); details: Potency: viability; further: series mostly up to about 46 µM; nearly all actives have a fitted effect of over 35% in size
Outline: as §1

[7] = Quantitative highthroughput screen to assess conditional lethalithy of P12 Ichikawa cells grown in RPMI1640 with dialyzed fetal bovine serum (RPMI+ds) (AID 1963880); details: Potency: P12-Ichikawa viability; further: nearly all actives have a fitted effect of over 35% in size
Outline: as §1

[8] = Quantitative highthroughput screen to assess conditional lethalithy of P12 Ichikawa cells grown in RPMI1640 with untreated serum (RPMI+s) (AID 1963881); details: Potency: viability
Outline: as §1

[9] = Quantitative highthroughput screen to assess conditional lethalithy of SEM cells grown in Human Plasma-Like Medium with dialyzed fetal bovine serum (HPLM+ds) (AID 1963882)
Outline: as §1

[10] = Quantitative highthroughput screen to assess conditional lethalithy of SEM cells grown in RPMI1640 with unreated serum (RPMI+s) (AID 1963883); further: nearly all actives have a fitted effect of over 35% in size
Outline: as §1

[11] = Cellular viability qHTS for adrenocortical cancer (ACC) cell line SW-13 (AID 1963989); details: SW-13 ACC cells viability, CellTiter-Glo, 48 h; activity (max response): stronger effect = lower value;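 further: cells grown in serum-free medium with ITS supplement; nearly all actives have a fitted effect of over 65% in size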
Outline: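 IC50 and maximal-response values come from four-parameter logistic fits of titration data. SW-13 cells in serum-free medium received compounds (up to 46 uM final) for 48 h before CellTiter-Glo luminescence.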

[12] = Cellular viability qHTS for adrenocortical cancer (ACC) cell line NCI-H295R (AID 1963990); further: nearly all actives have a fitted effect of over 60% in size
Outline: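 Adrenocortical carcinoma cells, suspended at 300 000 cells/mL in serum-free DMEM plus ITS, rested overnight before pin transfer of compound. After two days' incubation, ATP-dependent luminescence was recorded and curve-fitted.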

Q: With COc1ccc2c(c1)N1C(=O)C[C@@]34C=CC[N@+]5([O-])CC[C@H]2[C@H](CC3)[C@@]145 as the compound, how does the Potency [1] read?
A: 6400 nM (active)

Q: With COC(=O)C1C(c2ccc(O)cc2)C(C(=O)O)C1c1ccc(O)cc1 (stereo not given) as the compound, how does the Potency [1] read?
A: inactive

Q: Which Potency [1] does the source give for C=C1[C@H]2CCC3[C@]4(C)CCC[C@@](C)(C(=O)O)C4CC[C@]3(C2)[C@H]1OC(C)=O (stereo not given in full) here?
A: inactive

Q: For O=C(Nc1cnc(Cl)nc1)c1ccc(F)c(F)c1, which Potency [1] is on record?
A: inactive

Q: With O=C(/C=C/c1ccc(O)cc1)OC[C@H]1O[C@@H](O/C(=C\c2ccccc2)C(=O)O)[C@H](O)[C@@H](O)[C@@H]1O as the compound, how does the Potency [1] read?
A: inactive

Q: Which Potency [1] does the source give for O=C(Nc1cccc(Nc2cc(Nc3cccc(C(F)(F)F)c3)ncn2)c1)C1CC1 here?
A: 164 nM (active)

Q: What does the source list for C=CC(C)(CCC=C(C)C)O[C@@H]1O[C@H](CO)[C@@H](O)[C@H](O)[C@H]1O (stereo not given in full)?
A: Potency [1]: inactive; Potency [2]: inactive

Q: For CN(CCCNC(=O)c1ccc2nc3c(c(Cl)c2c1)CCCC3)Cc1ccccc1, which Potency [1] is on record?
A: 5800 nM (active)

Q: What about the Potency [2] of the same compound?
A: 8200 nM (active)

Q: Which results are given for C=C1CC[C@@H]2[C@](C)(CO)[C@H](O)CC[C@@]2(C)[C@@H]1C/C=C1/C(=O)OCC1O (stereo not given in full)?
A: Potency [1]: 2910 nM (active); Potency [2]: 3260 nM (active)

Q: For CC(C)(O)/C=C/C1=CC(=O)[C@@](C)(O)C[C@H]1O, which Potency [1] is on record?
A: inactive

Q: With COc1cc([C@H]2OC[C@]3(OC(C)=O)[C@@H](c4ccc(O[C@@H]5O[C@H](CO)[C@@H](O)[C@H](O)[C@H]5O)c(OC)c4)OC[C@H]23)ccc1O as the compound, how does the Potency [1] read?
A: inactive

Q: What about the Potency [2] of the same compound?
A: inactive

Q: What does the source list for CC[C@@H](N)CNc1ccnc(-c2cc(-c3cnn(C)c3)ccc2O)n1?
A: Potency [1]: 920 nM (active); Potency [2]: 1640 nM (active)

Q: Which Potency [1] does the source give for CC(C)=C1C[C@@]2(C)C(=CC1=O)CC[C@@H](O)[C@@H]2C here?
A: inactive

Q: With CC1CCC2C(C)(C)C(O)C(O)CC2(C)C12Cc1c(O)cc(CO)c(C=O)c1O2 (stereo not given) as the compound, how does the Potency [1] read?
A: inactive

Q: Which Potency [1] does the source give for O=S(=O)(c1ccccc1)c1cnc2c(N3CCNCC3)cccc2c1 here?
A: inactive

Q: Which Potency [1] does the source give for O=S(=O)(NCc1cccc2ccccc12)c1cc(Cl)c(Oc2cccc(N3CCNCC3)c2)s1 here?
A: 2590 nM (active)

Q: And the Potency [2]?
A: 4610 nM (active)

Q: Which Potency [1] does the source give for C[C@@H]1CC[C@H]2C(C)(C)[C@H](O)[C@H](O)C[C@]2(C)[C@@]12Cc1c(O)cc3c(c1O2)CNC3=O here?
A: inactive

Q: Which results are given for Cn1c(CNc2ccc(C(=N)N)cc2)nc2cc(C(=O)N(CCC(=O)O)c3ccccn3)ccc21?
A: Potency [1]: 4610 nM (active); viability (% of control) [1]: 81.5% [at 0.588 µM]; Potency [2]: 4110 nM (active); viability, % of control [2]: 94.3% [at 0.588 µM]; Potency [3]: inactive; Potency [4]: inactive; Potency [5]: inactive; Potency [6]: inactive; Potency [7]: inactive; Potency [8]: inactive; Potency [9]: inactive; Potency [10]: inactive; activity (max response) [11]: 9.7%; activity change, negative = viability loss [12]: 15.5% [at 0.587 µM]

Q: Which results are given for Cc1cc(NC(=O)c2cccc(NC(=O)/C=C/CN(C)C)c2)ccc1Nc1nccc(-c2cccnc2)n1?
A: Potency [1]: 2060 nM (active); Potency [2]: 2310 nM (active)

Q: With COc1cc(/C=C/C(=O)OC[C@H]2O[C@@H](OC3OC=C(C(=O)O)C4C(O)CC(C)(O)C34)[C@H](O)[C@@H](O)[C@@H]2O)cc(OC)c1O (stereo not given in full) as the compound, how does the Potency [1] read?
A: inactive

Q: Which Potency [1] does the source give for CC(C)=CCCC1(C)/C=C/C(OC(=O)C=C(C)C)C(C)(O)/C=C/C(=O)/C(CO)=C\C1 (stereo not given) here?
A: 1590 nM (active)

Q: And the Potency [2]?
A: 2520 nM (active)

Q: Which results are given for O=C(Cc1ccccc1)OC[C@H]1O[C@H](O[C@H]2O[C@H](CO)[C@@H](O)[C@H](O)[C@H]2O)[C@H](O)[C@@H](O)[C@@H]1O?
A: Potency [1]: inactive; Potency [2]: inactive

Q: With CC(=O)c1c(C)cc(O)cc1O[C@@H]1O[C@H](CO)[C@@H](O)[C@H](O)[C@H]1O as the compound, how does the Potency [1] read?
A: inactive

Q: For Cn1ncc(Cl)c1-c1cc(C(=O)N[C@H](CN)Cc2ccc(F)c(F)c2)oc1Cl, which Potency [1] is on record?
A: 2590 nM (active)

Q: With COC1C(O)C(OC2CCC3(C)C(CCC45CCC6C7(COC(=O)C7)OC4(O)C6(C)CCC35)C2)OC(C)C1OC1OC(CO)C(OC2OC(CO)C(O)C(O)C2O)C(O)C1O (stereo not given) as the compound, how does the Potency [1] read?
A: 3900 nM (active)

Q: Which Potency [1] does the source give for COC(=O)C1=COC(OC2OC(CO)C(O)C(O)C2O)C2C(COC(=O)/C=C/c3ccc(O)cc3)C(O)C(O)C12 (stereo not given) here?
A: inactive

Q: What about the Potency [2] of the same compound?
A: inactive

Q: Which Potency [1] does the source give for O=C(OCc1ccccc1O[C@@H]1O[C@H](CO)[C@@H](O)[C@H](O)[C@H]1O)C1(O)C=CCCC1O (stereo not given in full) here?
A: inactive

Q: Which Potency [1] does the source give for CC(=O)O[C@H]1CC2C(COC(=O)CC(C)C)=CO[C@@H](OC(=O)CC(C)C)C2[C@]12CO2 (stereo not given in full) here?
A: 1420 nM (active)

Q: What does the source list for CC(C)C1=CCC(C)(O)C(OC2OC(CO)C(O)C(O)C2O)C1 (stereo not given)?
A: Potency [1]: inactive; Potency [2]: inactive

Q: For COc1ccc(S(=O)(=O)Nc2nc(-c3cccc([N+](=O)[O-])c3)cs2)cc1OC, which Potency [1] is on record?
A: inactive

Q: With C[C@H](NC(=O)C(C)(C)Oc1ccc(C(F)(F)F)cn1)[C@@H](Cc1ccc(Cl)cc1)c1cccc(C#N)c1 as the compound, how does the Potency [1] read?
A: 13000 nM (active)

Q: For CCCc1cc(C)n(C)c(=O)c1CN(C)C(=O)c1cc(-c2ccc(N3CCN(C(C)C)CC3)nc2)cc2c1cnn2C(C)C, which Potency [1] is on record?
A: inactive

Q: For NC(=O)Nc1cc(-c2cccc(F)c2)sc1C(=O)NC1CCCNC1 (stereo not given), which Potency [1] is on record?
A: inactive

Q: With CCC/C=C/C(=O)O[C@H]1CC(C)(C)CC2[C@]13[C@H](O)O[C@@]21CCC2[C@@]4(C)CC[C@H](O[C@@H]5O[C@H](C(=O)O)[C@@H](O)[C@H](O[C@@H]6O[C@H](CO)[C@H](O)[C@H](O)[C@H]6O[C@@H]6O[C@@H](C)[C@H](O)[C@@H](O)[C@H]6O[C@@H]6OC[C@](O)(CO)[C@H]6O)[C@H]5O[C@@H]5O[C@H](CO)[C@H](O)[C@H](O)[C@H]5O)C(C)(C)C4CC[C@@]2(C)[C@]1(C)C[C@H]3OC(C)=O (stereo not given in full) as the compound, how does the viability (% of control) [1] read?
A: 57.2% [at 9.25 µM]

Q: Which Potency [1] does the source give for O=C(O[C@@H]1O[C@H](CO)[C@@H](O)[C@H](O)[C@H]1O)c1ccccc1 here?
A: inactive

Q: Which Potency [1] does the source give for CC1=CC(=O)CC(C)(CO[C@@H]2O[C@H](CO)[C@@H](O)[C@H](O)[C@H]2O)C1(O)/C=C/C(C)=C/C(=O)O (stereo not given in full) here?
A: inactive

Q: Which results are given for CC1(C)C[C@H](O)C[C@@]2(C)[C@H]1[C@H](O)C=C1COC(=O)[C@@]12O?
A: Potency [1]: inactive; Potency [2]: inactive

Q: Which Potency [1] does the source give for CC[C@H](Nc1ncnc2nc[nH]c12)c1nc2cccc(F)c2c(=O)n1-c1ccccc1 here?
A: 332 nM (active)

Q: And the viability (% of control) [1]?
A: 57.2% [at 9.25 µM]

Q: What about the viability, % of control [2] of the same compound?
A: 61.7% [at 9.25 µM]

Q: What about the activity (max response) [11] of the same compound?
A: -2.88%

Q: What about the Potency [12] of the same compound?
A: inactive

Q: Which Potency [1] does the source give for CC(C)=CCC[C@](C)(O)[C@H]1CC[C@]2(C)[C@@H]1[C@H](O)CC1[C@@]3(C)CC[C@H](O)C(C)(C)C3[C@@H](O[C@@H]3O[C@H](CO)[C@@H](O)[C@H](O)[C@H]3O[C@@H]3OC[C@@H](O)[C@H](O)[C@H]3O)C[C@]12C (stereo not given in full) here?
A: inactive

Q: What about the Potency [2] of the same compound?
A: inactive

Q: For COc1ccccc1CC(C(=O)O)N(C)C(=O)c1ccccc1 (stereo not given), which Potency [1] is on record?
A: inactive

Q: For COc1cc(Nc2ccc([N+](=O)[O-])cc2C(=O)O)cc2ccccc12, which Potency [1] is on record?
A: inactive

Q: Which Potency [1] does the source give for CCCCCOC(=O)Nc1nc(=O)n(C2O[C@H](C)[C@@H](O)[C@H]2O)cc1F (stereo not given in full) here?
A: inactive

Q: For CCc1ccc2nc(Nc3cc(Cc4ccccc4)nc(NC4CCC(O)CC4)n3)sc2c1 (stereo not given), which Potency [1] is on record?
A: 8330 nM (active)

Q: What about the Potency [2] of the same compound?
A: 6610 nM (active)

Q: With CC(=O)N1CCN(NC(=O)c2ccc(F)cc2)CC1 as the compound, how does the Potency [1] read?
A: inactive

Q: And the Potency [2]?
A: inactive

Q: Which Potency [1] does the source give for CC(C)(CC(=O)N1CCCC1)NCC(=O)N1C[C@@H](F)C[C@H]1C#N here?
A: inactive

Q: For C[C@@H]1C[C@H]2O[C@@H]2/C=C\C=C\C(=O)Cc2c(Cl)c(O)cc(O)c2C(=O)O1, which Potency [1] is on record?
A: 32.1 nM (active)

Q: What about the viability (% of control) [1] of the same compound?
A: 9.93% [at 9.25 µM]

Q: What about the Potency [2] of the same compound?
A: 71.8 nM (active)
